PubChem BioAssay (EPA / NIEHS)
Inconclusive results are not listed. Active and inactive are the calls of the source. How the source made its calls: active means hit-call score of the fitted dose curve at least 0.9, where 1 is the maximum; inconclusive means response in the unintended direction; inactive means score below 0.9.

Target: rat Gamma-Aminobutyric Acid Type A Receptor, Non-Selective (GABAR-NonSelective), Gabra1 (gene 29705) (UniProt P62813)
Experiment: NVS_LGIC_rGABAR_NonSelective: NovaScreen (NVS) Ligand-Gated Ion Channel Assay for rat Gamma-Aminobutyric Acid Type A Receptor, Non-Selective (GABAR-NonSelective) (AID 2283326)
Summary of the method: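 Compounds were first screened in duplicate at 25 uM, with actives run as singleton concentration series (max 50 uM). Binding of a radioligand to rat whole-brain GABA-A preparation was measured by filtration and scintillation counting after 1 h, DMSO baseline.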

Sequence of rat Gamma-Aminobutyric Acid Type A Receptor, Non-Selective (GABAR-NonSelective), Gabra1 (gene 29705) (P62813 whole entry, looked up): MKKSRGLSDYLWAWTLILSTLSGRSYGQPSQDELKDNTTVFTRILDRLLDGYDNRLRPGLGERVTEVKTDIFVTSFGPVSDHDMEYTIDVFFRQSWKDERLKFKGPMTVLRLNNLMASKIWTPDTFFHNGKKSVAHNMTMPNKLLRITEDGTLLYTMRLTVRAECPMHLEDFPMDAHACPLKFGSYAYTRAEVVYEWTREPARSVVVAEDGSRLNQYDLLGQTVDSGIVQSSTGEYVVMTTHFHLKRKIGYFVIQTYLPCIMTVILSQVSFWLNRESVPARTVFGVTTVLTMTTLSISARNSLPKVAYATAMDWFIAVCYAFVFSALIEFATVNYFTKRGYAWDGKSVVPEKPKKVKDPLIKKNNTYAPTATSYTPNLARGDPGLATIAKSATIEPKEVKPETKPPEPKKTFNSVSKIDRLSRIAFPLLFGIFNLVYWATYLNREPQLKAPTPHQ

Compound | outcome | AC50
CCC(C)c1ccc(O)cc1 (stereo not drawn) | inactive | –
O=C(O)C1C2CCC(O2)C1C(=O)O (stereo not drawn) | – | 2.14 µM (active)
Nc1ccc(N=Nc2ccccc2)cc1 | inactive | –

Target: human Constitutive Androstane Receptor (CAR), NR1I3 (gene 9970) (UniProt Q14994)
Sequence (Q14994 whole entry, looked up): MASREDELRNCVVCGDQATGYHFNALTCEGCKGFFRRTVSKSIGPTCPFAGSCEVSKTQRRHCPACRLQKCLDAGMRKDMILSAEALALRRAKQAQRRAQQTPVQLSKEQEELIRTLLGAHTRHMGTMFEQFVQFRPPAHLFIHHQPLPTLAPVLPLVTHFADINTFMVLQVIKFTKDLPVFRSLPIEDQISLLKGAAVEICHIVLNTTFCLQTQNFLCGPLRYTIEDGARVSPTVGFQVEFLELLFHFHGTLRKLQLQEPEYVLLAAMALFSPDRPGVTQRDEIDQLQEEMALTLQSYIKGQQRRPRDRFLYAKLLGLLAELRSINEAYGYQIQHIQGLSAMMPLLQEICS
Experiment: NVS_NR_hCAR_Agonist: NovaScreen (NVS) Nuclear Receptor Binding Assay for human Constitutive Androstane Receptor Agonism (CAR) (AID 2283328)
Protocol: NVS_NR_hCAR_Agonist is a biochemical, single-readout assay that uses extracted gene-proteins in a cell-free assay. Measurements were taken 1 hour after chemical dosing in a 384-well plate.NVS_NR_hCAR_Agonist is one of one assay component(s) measured or calculated from the NVS_NR_hCAR_Agonist assay. It is designed to make measurements of fluorescent resonance energy transfer, a form of binding reporter, as detected with fluorescent resonance energy transfer signals by Time-Resolved Fluorescence Resonance Energy Transfer (TR-FRET) technology.Data from the assay component NVS_NR_hCAR_Agonist was analyzed into 1 assay endpoint. This assay endpoint, NVS_NR_hCAR_Agonist, was analyzed in the positive analysis fitting direction relative to DMSO as the negative control and baseline of activity. Using a type of binding reporter, gain-of-signal activity can be used to understand changes in the binding as they relate to the gene NR1I3. Furthermore, this assay endpoint can be referred to as a primary readout, because the performed assay has only produced 1 assay endpoint. To generalize the intended target to other relatable targets, this assay endpoint is annotated to the nuclear receptor intended target family, where the subfamily is non-steroidal.
(§1) Binding assays used specific radioligands (tritiated, iodinated) with non-radioactive competitive displacement ligands in agonist or antagonist protocols (as indicated) and various reference compounds and inhibitors to titrate specific binding to receptors and transporters. Most enzyme assays (CYPs, kinases, phosphatases, proteases, HDACs) used recombinant protein and specific substrates (fluorescence mostly, some colorimetric and radioactive) and inhibitors, followed by a biochemical separation of substrate and product. All assays for the biochemical HTS were initially run in duplicate at a single concentration (10 uM for CYP450 assays and 25 uM for all others). Assay-chemical combinations meeting a pre-defined threshold (e.g., 30% inhibition and other criteria defined below) were then run in singleton concentration-response format with maximum concentration of 20 uM for CYPs and 50 uM for all others. Each assay was run with positive and negative controls, and concurrent controls on every plate. The follow-up (secondary) screen tested active chemical-pairs in concentration series, as well as a few additional assays not tested in the primary screen, some selected negative inactives, and several cases re-run in the concentration series for confirmatory purposes.

Compound | outcome
CCCSC(=O)N(CCC)CCC | inactive
c1ccc2c(c1)-c1cccc3cccc-2c13 | inactive
Cc1cc(N=Nc2ccccc2C)ccc1N | inactive
CC(C)(C)OOC(C)(C)CCC(C)(C)OOC(C)(C)C | inactive
Nc1ccc(N=Nc2ccccc2)cc1 | inactive

Target: human Peripheral-type Benzodiazepine Receptor (PBR), TSPO (gene 706) (UniProt P30536)
Sequence (P30536 whole entry, looked up): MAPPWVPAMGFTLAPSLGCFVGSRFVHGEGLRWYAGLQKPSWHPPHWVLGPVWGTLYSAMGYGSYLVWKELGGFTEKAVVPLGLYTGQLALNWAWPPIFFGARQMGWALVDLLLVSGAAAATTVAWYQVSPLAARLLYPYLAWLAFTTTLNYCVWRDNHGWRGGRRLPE
Experiment: NVS_MP_hPBR: NovaScreen (NVS) Membrane Protein Assay for human Peripheral-type Benzodiazepine Receptor (PBR) (AID 2283331);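 further: hits reduce radioligand binding relative to DMSO baseline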
Summary of the method: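 Cell-free binding to human colonic membrane preparations measured by filter-based scintillation counting after 1 h. Compounds first run at 25 uM in duplicate, then concentration series for actives; signal loss against DMSO baseline.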

Compound | AC50 | outcome
Cc1cc(N=Nc2ccccc2C)ccc1N | 36.2 µM (active) | –
O=C(Nc1ccccc1)c1ccccc1I | 1.46 µM (active) | –
CN(C)c1ccc(C(=O)c2ccc(N(C)C)cc2)cc1 | 10.2 µM (active) | –
CC(C)COC(=O)c1ccccc1C(=O)OCC(C)C | – | inactive
Cc1ccc(N=C=O)cc1N=C=O | 4.24 µM (active) | –

Target: rat Peripheral-type Benzodiazepine Receptor (PBR), Tspo (gene 24230) (UniProt P16257)
Sequence (P16257 whole entry, looked up): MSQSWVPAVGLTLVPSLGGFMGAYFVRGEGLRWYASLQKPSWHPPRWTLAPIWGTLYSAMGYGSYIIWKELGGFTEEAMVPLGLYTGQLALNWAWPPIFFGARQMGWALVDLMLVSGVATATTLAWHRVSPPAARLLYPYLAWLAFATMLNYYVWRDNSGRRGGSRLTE
Experiment: NVS_MP_rPBR: NovaScreen (NVS) Membrane Protein Assay for rat Peripheral-type Benzodiazepine Receptor (PBR) (AID 2283335)
Protocol: NVS_MP_rPBR is a biochemical, single-readout assay that uses extracted gene-proteins from Rat kidney membranes in a tissue-based cell-free assay. Measurements were taken 1 hour after chemical dosing in a 48-well plate.NVS_MP_rPBR is one of one assay component(s) measured or calculated from the NVS_MP_rPBR assay. It is designed to make measurements of radioligand binding, a form of binding reporter, as detected with scintillation counting signals by Filter-based radiodetection technology.Data from the assay component NVS_MP_rPBR was analyzed into 1 assay endpoint. This assay endpoint, NVS_MP_rPBR, was analyzed in the positive analysis fitting direction relative to DMSO as the negative control and baseline of activity. Using a type of binding reporter, loss-of-signal activity can be used to understand changes in the binding as they relate to the gene Tspo. Furthermore, this assay endpoint can be referred to as a primary readout, because the performed assay has only produced 1 assay endpoint. To generalize the intended target to other relatable targets, this assay endpoint is annotated to the transporter intended target family, where the subfamily is cholesterol transporter.
as §1, with “Assay-chemical combinations meeting a pre-defined threshold (e.g., 30% inhibition and other criteria defined below) were then run in singleton concentration-response format with maximum concentration of 20 uM for CYPs and 50 uM for all others.” left out

Compound | AC50 | outcome
Cc1cc(N=Nc2ccccc2C)ccc1N | 14 µM (active) | –
O=C(Nc1ccccc1)c1ccccc1I | 1.61 µM (active) | –
CN(C)c1ccc(C(=O)c2ccc(N(C)C)cc2)cc1 | – | inactive
CC(C)COC(=O)c1ccccc1C(=O)OCC(C)C | – | inactive
Nc1ccc(N=Nc2ccccc2)cc1 | 11 µM (active) | –
CCCCOC(=O)c1ccccc1C(=O)OCc1ccccc1 | – | inactive

Target: bovine Gamma-Aminobutyric Acid Type A Receptor Agonist (GABAR Agonist), GABRA1 (gene 780973) (UniProt P08219)
Sequence (P08219 whole entry, looked up): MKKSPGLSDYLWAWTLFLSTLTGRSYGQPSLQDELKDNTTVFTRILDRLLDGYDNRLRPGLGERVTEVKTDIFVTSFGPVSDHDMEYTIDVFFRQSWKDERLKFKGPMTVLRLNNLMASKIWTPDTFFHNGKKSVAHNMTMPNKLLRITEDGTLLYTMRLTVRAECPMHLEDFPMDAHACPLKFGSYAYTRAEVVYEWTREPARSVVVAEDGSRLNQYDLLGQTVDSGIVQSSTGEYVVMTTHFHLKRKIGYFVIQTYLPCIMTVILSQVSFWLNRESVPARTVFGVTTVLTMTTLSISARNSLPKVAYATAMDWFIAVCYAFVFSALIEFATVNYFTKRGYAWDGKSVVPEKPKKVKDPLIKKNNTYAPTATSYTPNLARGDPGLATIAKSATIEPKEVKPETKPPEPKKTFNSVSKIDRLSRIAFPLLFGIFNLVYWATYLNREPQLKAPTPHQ
Experiment: NVS_LGIC_bGABAR_Agonist: NovaScreen (NVS) Ligand-Gated Ion Channel Assay for bovine Gamma-Aminobutyric Acid Type A Receptor Agonist (GABAR Agonist) (AID 2283338)
Summary of the method: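 Radioligand binding to bovine cerebellar membranes in agonist format, read by filter-based scintillation counting after 1 h. Primary screen in duplicate at 25 uM, with actives followed in concentration series. Gain of signal versus DMSO.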

Compound | outcome
CN(C)C(=O)Nc1ccc(Cl)cc1 | inactive
C=CCc1ccc2c(c1)OCO2 | inactive
CCCCOC(=O)c1ccccc1C(=O)OCc1ccccc1 | inactive
CCC12COCN1COC2 | inactive
